# Measured values taken from the supplement of paper PMC6555819.
# Tested on: RXRa DBDmut IVT, anti-RXR (DBD mutation: RXRa K156A/R161A, NR concentration 90 nM)
# Assay: PBM binding z-score (relative to random genomic background probes); higher = stronger binding; sequences stand for … in GC…GCGATTGACAGCGTAGAATGAAGG
# How it was run: (§1)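 Random background probes are the reference for binding z-scores. These scores derive from regression-normalized fluorescence on custom Agilent 4×180K protein-binding microarrays incubated 1 h with ligand-free nuclear receptor dimers. Binding was detected with antibodies against each partner (one per run).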
row,Sequence,PBM binding z-score
1,CCGAGTAGGTTATGGGGCATTAAGGCAACGGTGA,-0.314
2,CCAGACAGGTGAGTAGGTAACTCAGCCTCGATTA,0.331
3,CCTATTTGGTCAAGGTCACACACGCTATAGGTAC,2.35
4,TCTATTAGTTGATTACGGCAACCGAAACAGCGGA,1.38
5,ATATGTACGTTACATCCGGGTCATTCAGGCTATG,1.2
6,CCTTACGGGTCACTCCAGGTTATAGTATCGGAGT,1.55
7,TCTTGTAGATCAAGCAGGTTTAGAAAGCCTGAGT,0.521
8,CGTCCAAGTTCAATGCTAGGTCAGTGAAAGCATT,4.53
9,AGAACGAGGGCAATGAGTTGAGAGCACGGGTGGC,1.93
10,CGTCCAAGGTCAAGGTCAGAGAAAGAGACTCGAA,3.66
11,ATCGAAAGGTCGTGAGGTGAGTATGCAGAAAGGC,1.02
12,TCGAGTAGGTTACCAATGGGGCATTCTGCTTTCT,0.539
13,CCTTTCGGGTCACGAGGTTATAGCACGACGAGCG,2.08
14,ACAGACAGGTGAGTGAAGGAAACTCAGCTGGACG,-0.324
15,CTACCCAGGTGAACAAGGTCGTTGATTACTATTC,0.701
16,CCTAGTTGGTCAAGGTCACACTCGCTATAGGTAC,2.44
17,CAAACTAGGTCAAGGTCAAACTCGGTTTGTGCCA,3.28
18,ACTAGCAGGCCAAGATTGGGTCACTCAAACAAAG,-0.534
19,CCTACTGGGCCAAGGTCCTTGATCAGTCAAAGCA,-1.13
20,GCGACTGGGGCAATGCAGGTTACCATAAGGTTGG,-0.584

row,Sequence,PBM binding z-score
1,TCTTGTAGATCAAAAGAGGTTAAGAAAGTGCGCT,0.343
2,CCAGACAGGTGAAAGGTAAATCAGTCTGGTACGC,-0.121
3,TCTAGCAGGCCAGAGGTTCACTCAAGAGGTACGG,0.415
4,TCTTGTAAATCAGCAGGTTAAGAAAGCTGGCCAA,0.924
5,TCTAGCAGGCCAGAGAGTCACTCAAGAGGTACGG,-0.229
6,CCTACTGGGCCGCGAAAGGTCATTGATTCAGTGA,0.701
7,CAAACTAGGTCAAGAGGTCAATGTCCGCTTCCCG,2.81
8,AGAACGAGGGGAATGAGTTGATAGCACGGGTGGC,0.224
9,CTACCAAGGTGAACAAGGTCCTTGATTACTATTC,0.723
10,CCTACTGGGCCATCACGTCATTGATATCAACGTT,-0.0697
11,TCTCGGAGGACACGAAAGGTCAGAGCGCGACATC,1.09
12,ATATGTAGGTTAAGGGTCATTCAGGTTGGTTCGC,2.37
13,TCTCGGAGGACACGAAAGGTCAGCGCTCGACATC,1.39
14,CGAACTCGGTCAGAACAGGACAGTGAAGGATGAT,0.172
15,GCGACTGGGACAAAGCAGGTTACCATAAGGTTGG,-0.523
16,ATCGAAAGGTCGACGAGGTGAGTACACACCGTTT,1.34
17,TCGAGTAGGTTAGTCGGGGCCTTCAGCCAACATA,0.14
18,CCTACTGGGCCAAAGGTCGTTGATTCCAATGCTC,0.474
19,ATCTCTAGGTAACAAGCTCAGTGAAAGAGAGGAC,-0.305
20,TCTTGTAGATCAACAGAGGTTAAGAAAGTGCGCT,0.665

# Tested on: RXRa homodimer (NR concentration 180 nM)
# Assay: as above
# How it was run: as §1
row,Sequence,PBM binding z-score
1,CCGAGTAGGTTATGGGGCATTAAGGCAACGGTGA,0.65
2,CCAGACAGGTGAGTAGGTAACTCAGCCTCGATTA,0.246
3,CCTATTTGGTCAAGGTCACACACGCTATAGGTAC,4.55
4,TCTATTAGTTGATTACGGCAACCGAAACAGCGGA,0.521
5,ATATGTACGTTACATCCGGGTCATTCAGGCTATG,2.07
6,CCTTACGGGTCACTCCAGGTTATAGTATCGGAGT,4.67
7,TCTTGTAGATCAAGCAGGTTTAGAAAGCCTGAGT,-0.16
8,CGTCCAAGTTCAATGCTAGGTCAGTGAAAGCATT,2.5
9,AGAACGAGGGCAATGAGTTGAGAGCACGGGTGGC,0.838
10,CGTCCAAGGTCAAGGTCAGAGAAAGAGACTCGAA,6.72
11,ATCGAAAGGTCGTGAGGTGAGTATGCAGAAAGGC,5.27
12,TCGAGTAGGTTACCAATGGGGCATTCTGCTTTCT,0.447
13,CCTTTCGGGTCACGAGGTTATAGCACGACGAGCG,7.39
14,ACAGACAGGTGAGTGAAGGAAACTCAGCTGGACG,0.249
15,CTACCCAGGTGAACAAGGTCGTTGATTACTATTC,1.46
16,CCTAGTTGGTCAAGGTCACACTCGCTATAGGTAC,3.96
17,CAAACTAGGTCAAGGTCAAACTCGGTTTGTGCCA,5.73
18,ACTAGCAGGCCAAGATTGGGTCACTCAAACAAAG,0.621
19,CCTACTGGGCCAAGGTCCTTGATCAGTCAAAGCA,-0.463
20,GCGACTGGGGCAATGCAGGTTACCATAAGGTTGG,0.553

row,Sequence,PBM binding z-score
1,TCTTGTAGATCAAAAGAGGTTAAGAAAGTGCGCT,1.35
2,CCAGACAGGTGAAAGGTAAATCAGTCTGGTACGC,1.85
3,TCTAGCAGGCCAGAGGTTCACTCAAGAGGTACGG,0.756
4,TCTTGTAAATCAGCAGGTTAAGAAAGCTGGCCAA,0.361
5,TCTAGCAGGCCAGAGAGTCACTCAAGAGGTACGG,0.33
6,CCTACTGGGCCGCGAAAGGTCATTGATTCAGTGA,5.19
7,CAAACTAGGTCAAGAGGTCAATGTCCGCTTCCCG,7.85
8,AGAACGAGGGGAATGAGTTGATAGCACGGGTGGC,0.437
9,CTACCAAGGTGAACAAGGTCCTTGATTACTATTC,0.86
10,CCTACTGGGCCATCACGTCATTGATATCAACGTT,-0.108
11,TCTCGGAGGACACGAAAGGTCAGAGCGCGACATC,4.3
12,ATATGTAGGTTAAGGGTCATTCAGGTTGGTTCGC,6.65
13,TCTCGGAGGACACGAAAGGTCAGCGCTCGACATC,4.52
14,CGAACTCGGTCAGAACAGGACAGTGAAGGATGAT,0.348
15,GCGACTGGGACAAAGCAGGTTACCATAAGGTTGG,0.419
16,ATCGAAAGGTCGACGAGGTGAGTACACACCGTTT,4.5
17,TCGAGTAGGTTAGTCGGGGCCTTCAGCCAACATA,-0.278
18,CCTACTGGGCCAAAGGTCGTTGATTCCAATGCTC,2.82
19,ATCTCTAGGTAACAAGCTCAGTGAAAGAGAGGAC,0.272
20,TCTTGTAGATCAACAGAGGTTAAGAAAGTGCGCT,1.68
